Experimental data reported in PubChem BioAssay.
“And” between values parts separate entries of the source, which are not always exact repeats. Identical values can stand only once. Records with an inconclusive call do not appear. The source made the active and inactive calls.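 The calls were made as follows, unless noted: active = percent response above 42, roughly 3 SD of non-fluorescent test compounds; inactive = the rest.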

Columns and labels:
[1] = yeast TOR pathway RPL19A-GFP modulators, primary screen, cell-based, S. cerevisiae, multiplex flow cytometry (AID 1862; in the data active = percent of DMSO control GFP below about 86%;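 also: lower values mimic rapamycin by blocking the RPL19A rise seen in DMSO cells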); details: S. cerevisiae RPL19A-GFP strain, flow cytometry fluorescence, 3 h; at 10 µM; stronger effect = lower value
[2] = modulators of MEP2-GFP levels in yeast, primary screen, S. cerevisiae, multiplex flow cytometry (AID 1867;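 active = GFP response, as percent of the DMSO control, above the screen-wide mean plus 3 SD, about 139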;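 also: median GFP channel fluorescence of barcode-gated MEP2-GFP cells measured by flow cytometry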); details: S. cerevisiae MEP2-GFP strain, 3 h, at 10 µM, stronger effect = higher value, 100% means same as DMSO wells
[3] = modulators of CIT2-GFP expression in yeast, primary screen, S. cerevisiae, GFP fusion, multiplex flow cytometry (AID 1870;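 active = percent response above a set limit, the screen-wide mean plus 3 SD, cut at about 130% in these data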;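 also: barcoded CIT2-GFP strain pooled with four other GFP strains with rapamycin as positive control; median GFP fluorescence per well over plate mean of DMSO wells so 100% = DMSO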); details: 3 h, at 10 µM, stronger effect = higher value
[4] = modulators of LAP4-GFP expression in yeast, primary screen, S. cerevisiae, multiplex flow cytometry (AID 1873;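 active = GFP signal, as percent of the solvent control, above the screen mean plus 3 SD, about 149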); details: 3 h, at 10 µM, stronger effect = higher value
[5] = modulators of AGP1-GFP expression in yeast TOR pathway, primary screen, cell-based, multiplex flow cytometry, S. cerevisiae (AID 1887;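 active = GFP signal above the screen-wide mean plus 3 SD, that is over about 124.5% of the solvent control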;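 also: AGP1-GFP fusion strain of S. cerevisiae within a five-strain barcoded multiplex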); details: 3 h, at 10 µM, stronger effect = higher value
[6] = inhibitors of CD8+ T cell-vesicle binding, pilot screen, LFA-1/ICAM-1 modulator project, MLPCN validation set, flow cytometry (AID 2523;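 active = response below a set limit, under 55% cells CD8-positive and vesicle-bound, and CD8 cells' 90th-percentile brightness under 279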;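 as to vesicle binding response: mean PE anti-B7-1 fluorescence of CD8+ cells relative to row control; 100% = QL9-loaded vesicles with DMSO vehicle in the same plate row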); details: 2C mouse CD8+ T cells, at 7 µM, stronger effect = lower value; double positive events: measured here: CD8+/vesicle+ event percentage
[7] = molecular target: Integrin beta-1 (Homo sapiens) + Integrin alpha-4 (Homo sapiens) (UniProt P13612+P05556); experiment: inhibition of HUTS-21 binding to VLA-4, pilot screen, VLA-4 allosteric modulator project, U937 cells, HUTS-21 mAb, flow cytometry, validation set (AID 2674;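 active = inhibition above 50%, about 3 SD of the validation set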;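 also: antibody binding induced by the VLA-4 ligand LDV present at three times its Kd; 0% = LDV ligand with antibody and no compound and 100% = antibody without LDV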); details: HUTS-21 LIBS mAb binding, at 6.7 µM, stronger effect = higher value, binding induced by LDV ligand
Chain of Integrin beta-1 (Homo sapiens) + Integrin alpha-4 (Homo sapiens) (P05556 whole entry, looked up): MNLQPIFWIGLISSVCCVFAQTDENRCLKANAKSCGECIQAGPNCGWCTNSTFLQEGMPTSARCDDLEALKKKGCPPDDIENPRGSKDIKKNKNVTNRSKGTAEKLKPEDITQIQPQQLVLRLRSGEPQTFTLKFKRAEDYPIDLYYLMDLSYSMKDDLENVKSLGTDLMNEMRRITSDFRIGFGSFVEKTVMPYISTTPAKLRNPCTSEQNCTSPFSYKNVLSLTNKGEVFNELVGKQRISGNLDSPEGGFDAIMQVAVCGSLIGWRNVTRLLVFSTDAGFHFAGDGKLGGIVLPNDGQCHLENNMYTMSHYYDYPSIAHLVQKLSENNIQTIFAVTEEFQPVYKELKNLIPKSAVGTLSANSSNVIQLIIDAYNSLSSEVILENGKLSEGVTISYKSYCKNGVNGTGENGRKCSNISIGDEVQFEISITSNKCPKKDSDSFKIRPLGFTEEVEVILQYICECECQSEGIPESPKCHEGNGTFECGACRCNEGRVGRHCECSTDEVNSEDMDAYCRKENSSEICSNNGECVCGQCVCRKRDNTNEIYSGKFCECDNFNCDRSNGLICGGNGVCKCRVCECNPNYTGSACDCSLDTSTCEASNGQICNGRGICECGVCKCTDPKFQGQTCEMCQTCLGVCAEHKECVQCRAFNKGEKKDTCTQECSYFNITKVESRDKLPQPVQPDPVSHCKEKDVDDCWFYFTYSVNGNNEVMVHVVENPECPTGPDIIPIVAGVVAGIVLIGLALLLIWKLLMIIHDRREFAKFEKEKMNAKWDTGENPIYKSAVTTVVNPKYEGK
Chain of Integrin beta-1 (Homo sapiens) + Integrin alpha-4 (Homo sapiens) (P13612 whole entry, looked up): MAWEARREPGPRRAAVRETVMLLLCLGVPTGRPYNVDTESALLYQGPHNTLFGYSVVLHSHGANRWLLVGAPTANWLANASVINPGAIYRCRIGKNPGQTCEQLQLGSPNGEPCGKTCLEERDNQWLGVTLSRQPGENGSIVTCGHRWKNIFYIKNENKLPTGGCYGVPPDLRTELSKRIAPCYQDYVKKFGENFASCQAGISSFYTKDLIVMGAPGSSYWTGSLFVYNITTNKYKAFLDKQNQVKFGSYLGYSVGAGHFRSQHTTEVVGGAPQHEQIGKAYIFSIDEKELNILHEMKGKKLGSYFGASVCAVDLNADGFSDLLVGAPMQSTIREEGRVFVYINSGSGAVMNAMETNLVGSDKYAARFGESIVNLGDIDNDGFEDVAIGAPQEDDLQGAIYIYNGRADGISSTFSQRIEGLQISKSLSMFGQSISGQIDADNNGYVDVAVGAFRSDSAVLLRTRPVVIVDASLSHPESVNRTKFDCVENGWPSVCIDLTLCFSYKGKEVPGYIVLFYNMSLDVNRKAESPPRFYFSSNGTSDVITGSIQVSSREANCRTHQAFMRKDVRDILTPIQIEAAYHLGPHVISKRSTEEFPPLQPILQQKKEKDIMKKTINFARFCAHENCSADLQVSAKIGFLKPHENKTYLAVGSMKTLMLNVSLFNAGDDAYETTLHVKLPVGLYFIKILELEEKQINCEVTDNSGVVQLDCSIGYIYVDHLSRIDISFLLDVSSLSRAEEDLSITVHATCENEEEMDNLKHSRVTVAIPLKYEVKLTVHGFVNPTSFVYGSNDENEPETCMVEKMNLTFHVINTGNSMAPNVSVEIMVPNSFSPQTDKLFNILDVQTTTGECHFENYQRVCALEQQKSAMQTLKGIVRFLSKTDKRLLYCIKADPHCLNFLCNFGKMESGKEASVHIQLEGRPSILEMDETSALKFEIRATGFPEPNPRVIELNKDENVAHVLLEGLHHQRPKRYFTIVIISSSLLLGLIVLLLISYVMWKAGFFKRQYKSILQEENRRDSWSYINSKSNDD

[8] = superoxide lowering in aged yeast cells, pilot screen, validation compound set (AID 2706;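 active = superoxide response below 65% of plate, a cut near 3 SD across the whole screen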;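 also: yeast exposed to compound for one week at 30 degrees C before staining; 100% = mean of all compound wells on the same plate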); details: S. cerevisiae aging, superoxide DHE fluorescence; at 10 µM; stronger effect = lower value
[9] = molecular target: Beta-adrenergic receptor kinase 1 (Homo sapiens) (UniProt P25098); experiment: GRK2 binders displacing RNA aptamer, biochemical, validation, human GRK2, bead flow cytometry (AID 488806;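 active = aptamer binding inhibition above 30%, about 3 SD of noise from non-fluorescent compounds; inactive = inhibition at or below 30%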); details: bead-bound GRK2, FAM-aptamer displacement, at 10 µM, stronger effect = higher value
Chain of Beta-adrenergic receptor kinase 1 (Homo sapiens) (P25098 whole entry, looked up): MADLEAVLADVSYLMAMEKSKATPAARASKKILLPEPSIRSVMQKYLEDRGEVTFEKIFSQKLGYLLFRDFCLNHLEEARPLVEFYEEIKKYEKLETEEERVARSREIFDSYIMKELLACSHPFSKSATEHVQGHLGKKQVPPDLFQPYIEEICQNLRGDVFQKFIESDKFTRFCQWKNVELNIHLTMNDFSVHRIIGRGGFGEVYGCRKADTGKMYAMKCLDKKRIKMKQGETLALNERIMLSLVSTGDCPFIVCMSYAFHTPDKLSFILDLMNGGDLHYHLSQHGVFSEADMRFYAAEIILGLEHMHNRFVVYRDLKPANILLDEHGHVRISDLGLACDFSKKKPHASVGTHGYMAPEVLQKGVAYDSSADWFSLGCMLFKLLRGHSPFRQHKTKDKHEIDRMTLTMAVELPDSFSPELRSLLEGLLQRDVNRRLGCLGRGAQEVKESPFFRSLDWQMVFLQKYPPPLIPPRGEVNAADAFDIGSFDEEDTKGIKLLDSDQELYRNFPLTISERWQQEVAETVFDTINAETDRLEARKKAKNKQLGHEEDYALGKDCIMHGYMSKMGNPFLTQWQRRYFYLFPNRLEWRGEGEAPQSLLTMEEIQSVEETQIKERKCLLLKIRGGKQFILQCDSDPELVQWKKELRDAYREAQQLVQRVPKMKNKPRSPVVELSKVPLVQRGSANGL

[10] = molecular target: Beta-2 adrenergic receptor (Homo sapiens) (UniProt P07550); experiment: beta2AR agonists driving receptor internalization, pilot screen, cell-based, FAP fluorogen, flow cytometry, validation set (AID 504459); details: Am2.2-beta2AR cells, FAP surface receptor flow cytometry; at 10 µM; stronger effect = higher value;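 also: agonist-driven loss of surface beta2AR via internalization measured by FAP dye flow cytometry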
Chain of Beta-2 adrenergic receptor (Homo sapiens) (P07550 whole entry, looked up): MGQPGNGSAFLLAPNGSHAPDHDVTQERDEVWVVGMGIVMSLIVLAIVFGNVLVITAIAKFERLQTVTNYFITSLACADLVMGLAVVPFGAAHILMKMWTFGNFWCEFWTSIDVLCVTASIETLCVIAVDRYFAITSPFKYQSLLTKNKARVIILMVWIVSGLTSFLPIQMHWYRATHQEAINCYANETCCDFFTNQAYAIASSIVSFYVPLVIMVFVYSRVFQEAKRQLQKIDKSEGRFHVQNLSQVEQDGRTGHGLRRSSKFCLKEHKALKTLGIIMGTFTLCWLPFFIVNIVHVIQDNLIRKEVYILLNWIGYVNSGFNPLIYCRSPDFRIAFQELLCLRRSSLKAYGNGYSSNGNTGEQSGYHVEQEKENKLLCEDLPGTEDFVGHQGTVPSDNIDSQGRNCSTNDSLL

[11] = molecular target: AP-2 complex subunit beta (Homo sapiens) (UniProt P63010); experiment: inhibitors of arrestin peptide binding to AP2, pilot screen, biochemical, validation set, GST-AP2 beads, flow cytometry (AID 504541;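 active = inhibition above 54%, about 3 SD of non-fluorescent compounds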;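 also: AP2 carries R879A mutation and is captured from E. coli lysate; bead-bound FITC arrestin peptide fluorescence measuring arrestin peptide binding to AP2; 0% = DMSO wells and 100% = excess unlabeled arrestin peptide control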); details: FITC arrestin peptide, at 10 µM, stronger effect = higher value, AP2 beta2 appendage fragment, R879A mutant
Chain of AP-2 complex subunit beta (Homo sapiens) (P63010 whole entry, looked up, the tested form may be a part, one chain of several): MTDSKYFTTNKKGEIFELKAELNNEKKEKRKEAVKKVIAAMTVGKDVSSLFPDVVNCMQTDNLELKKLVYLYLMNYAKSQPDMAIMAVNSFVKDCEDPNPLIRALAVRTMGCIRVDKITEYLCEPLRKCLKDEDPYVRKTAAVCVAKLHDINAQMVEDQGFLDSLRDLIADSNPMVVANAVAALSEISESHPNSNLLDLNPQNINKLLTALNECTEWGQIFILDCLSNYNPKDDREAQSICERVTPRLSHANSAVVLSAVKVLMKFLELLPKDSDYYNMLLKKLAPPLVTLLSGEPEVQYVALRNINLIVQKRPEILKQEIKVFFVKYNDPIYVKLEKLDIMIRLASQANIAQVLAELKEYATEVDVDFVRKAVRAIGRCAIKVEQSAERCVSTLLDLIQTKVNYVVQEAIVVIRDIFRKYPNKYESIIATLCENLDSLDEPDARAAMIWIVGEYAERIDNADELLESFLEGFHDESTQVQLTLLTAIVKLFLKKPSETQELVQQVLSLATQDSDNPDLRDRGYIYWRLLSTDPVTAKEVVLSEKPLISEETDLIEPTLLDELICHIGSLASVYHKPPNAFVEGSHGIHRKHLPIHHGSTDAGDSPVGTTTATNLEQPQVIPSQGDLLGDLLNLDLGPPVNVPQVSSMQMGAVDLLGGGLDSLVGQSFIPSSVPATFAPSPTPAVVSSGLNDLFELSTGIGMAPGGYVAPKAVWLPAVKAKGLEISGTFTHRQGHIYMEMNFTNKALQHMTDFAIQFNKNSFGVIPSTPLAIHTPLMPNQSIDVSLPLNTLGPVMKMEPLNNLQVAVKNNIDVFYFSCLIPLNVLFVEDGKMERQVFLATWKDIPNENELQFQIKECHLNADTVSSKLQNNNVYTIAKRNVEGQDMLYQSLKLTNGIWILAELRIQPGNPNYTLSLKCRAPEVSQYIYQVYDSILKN

[12] = yeast V-ATPase proton transport modulators, S. cerevisiae, pHLuorin, HTS validation (AID 504600; in the data active = response above about 15%;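 also: plate controls were DMSO for no effect and reference compound for full effect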); details: S. cerevisiae pHLuorin cytosolic pH, at 10 µM, stronger effect = higher value
[13] = tested on: anti-desmoglein-3 scFv antibody binding to human DSG3; experiment: inhibitors of anti-DSG3 scFv binding to DSG3, pilot screen, biochemical, validation compound set, bead-based, flow cytometry (AID 588368;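 active = binding below the plate cutoff, the plate median minus 3 SD, with a reading above zero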;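 also: signal is the median channel fluorescence of bead-bound GFP antibody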); details: Protein G beads, DSG3-Fc, scFv-GFP binding, at 10 µM, stronger effect = lower value
[14] = inhibitors of fungal efflux pumps CDR1, CDR2, MDR1, pilot screen, validation compound set, multiplex, phenotypic (AID 588506;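 active = efflux inhibition above 0.42, the validation set average plus 4 SD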;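 also: Nile Red retained in cells so higher fluorescence means more efflux inhibition; 0 = negative control wells and 1 = enniatin B 25 µM full block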); details: S. cerevisiae pump-expressing triplex, Nile Red efflux flow cytometry; at 10 µM; stronger effect = higher value; the pumps come from Candida albicans
[15] = molecular target: ATP-binding cassette sub-family B member 6 (Homo sapiens) (UniProt Q9NP58); experiment: ABCB6 transporter inhibitors, pilot screen, K562-ABCB6 cells, flow cytometry, validation set (AID 588550;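 active = inhibition above the screen-wide mean plus 3 SD, about 51%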;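 also: 0% = DMSO wells and 100% = benzethonium chloride 70 µM positive control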); details: K562-ABCB6 porphyrin accumulation, 1 h, at 10 µM, stronger effect = higher value
Chain of ATP-binding cassette sub-family B member 6 (Homo sapiens) (Q9NP58 whole entry, looked up): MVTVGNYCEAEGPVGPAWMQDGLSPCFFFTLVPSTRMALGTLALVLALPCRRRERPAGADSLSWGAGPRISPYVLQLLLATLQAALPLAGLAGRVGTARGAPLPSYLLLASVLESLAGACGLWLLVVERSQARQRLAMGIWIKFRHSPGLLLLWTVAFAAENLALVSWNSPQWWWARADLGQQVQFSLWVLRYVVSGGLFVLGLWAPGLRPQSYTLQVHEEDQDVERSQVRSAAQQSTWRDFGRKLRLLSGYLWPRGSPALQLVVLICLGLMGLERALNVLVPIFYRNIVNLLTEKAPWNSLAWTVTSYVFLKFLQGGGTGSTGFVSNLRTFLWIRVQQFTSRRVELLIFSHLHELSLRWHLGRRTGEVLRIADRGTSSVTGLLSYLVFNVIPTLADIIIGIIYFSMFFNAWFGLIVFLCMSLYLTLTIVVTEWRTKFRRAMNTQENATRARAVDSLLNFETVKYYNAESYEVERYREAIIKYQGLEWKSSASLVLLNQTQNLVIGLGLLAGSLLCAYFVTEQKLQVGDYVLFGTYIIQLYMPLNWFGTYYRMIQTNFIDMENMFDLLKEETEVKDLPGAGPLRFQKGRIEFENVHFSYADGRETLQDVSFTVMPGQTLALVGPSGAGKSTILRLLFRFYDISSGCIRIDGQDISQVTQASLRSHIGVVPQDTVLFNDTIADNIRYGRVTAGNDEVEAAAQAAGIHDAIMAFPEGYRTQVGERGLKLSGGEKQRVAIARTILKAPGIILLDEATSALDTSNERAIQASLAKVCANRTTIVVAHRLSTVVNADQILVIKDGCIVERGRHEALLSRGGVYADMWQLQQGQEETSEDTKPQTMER

[16] = promoters of myeloid differentiation in arrested cells, primary screen, cell-based, GFP/MAC1 double positive, flow cytometry, validation set (AID 588685;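 active = differentiation response of at least 50%, scaled between solvent and reference control, from cells with both markers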;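 also: compound exposure lasts four days before antibody staining and flow analysis; 0% = DMSO wells and 100% = 5 µM fulvestrant positive control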); details: ER-HoxA9 marrow cells, stronger effect = higher value, normalized: vehicle 0, fulvestrant 100

CCc1c(C(C)=O)oc2ccc3c(C)cc(=O)oc3c12
inactive: percent of DMSO control GFP [1] 94.6% | GFP response vs DMSO [2] 125% | percent response of DMSO control [3] 115% | GFP response vs DMSO [4] 91.9% | GFP response, % of DMSO [5] 101% | vesicle binding response [6] 146% | inhibition [7] -13.9% | superoxide response (% of plate) [8] 92.5% | aptamer binding inhibition [9] 1% | response [10] 1.28% | inhibition [11] -11.6% | response [12] 0.32% | binding (% of control) [13] 99% | efflux inhibition (fraction of control) [14] -0.17 | inhibition [15] 11% | differentiation response [16] 9.01%
61.9%: double positive events [6]

CCOc1ccc2[nH]c3c(=O)n(CCc4ccc(OC)cc4)cnc3c2c1
inactive: percent of DMSO control GFP [1] 99.5% | GFP response vs DMSO [2] 112% | percent response of DMSO control [3] 90.1% | GFP response vs DMSO [4] 120% | GFP response, % of DMSO [5] 101% | vesicle binding response [6] 211% | inhibition [7] 6.4% | superoxide response (% of plate) [8] 99.7% | aptamer binding inhibition [9] 0% | response [10] 0.24% | inhibition [11] -8.18% | binding (% of control) [13] 102% | efflux inhibition (fraction of control) [14] 0.12 | inhibition [15] 5% | differentiation response [16] 29.6%
active: response [12] 65.9%
61.3%: double positive events [6]

O=Cc1ccc(OC(=O)c2cccnc2)cc1
inactive: percent of DMSO control GFP [1] 101% | GFP response vs DMSO [2] 91.9% | percent response of DMSO control [3] 107% | GFP response vs DMSO [4] 78.6% | GFP response, % of DMSO [5] 99.5% | vesicle binding response [6] 209% | inhibition [7] 2.3% | superoxide response (% of plate) [8] 98.5% | aptamer binding inhibition [9] 1% | response [10] -10.5% | inhibition [11] -1.7% | response [12] 1.76% | binding (% of control) [13] 93% | efflux inhibition (fraction of control) [14] 0.05 | inhibition [15] 4% | differentiation response [16] 16.8%
58.7%: double positive events [6]

O=C1CC(c2ccc(O)cc2)Oc2cc(O)cc(O)c21 (centres undefined)
inactive: percent of DMSO control GFP [1] 107% | GFP response vs DMSO [2] 99.3% | percent response of DMSO control [3] 107% | GFP response vs DMSO [4] 104% | GFP response, % of DMSO [5] 110% | vesicle binding response [6] 238% | inhibition [7] -31.6% | superoxide response (% of plate) [8] 91.7% | aptamer binding inhibition [9] 1% | response [10] -11.3% | inhibition [11] -6.71% | response [12] 4.67% | binding (% of control) [13] 94.3% | efflux inhibition (fraction of control) [14] -0.26 | inhibition [15] 9% | differentiation response [16] 1.22%
61.7%: double positive events [6]

c1ccc(CN(CC2=NCCN2)c2ccccc2)cc1
inactive: percent of DMSO control GFP [1] 87.8% | GFP response vs DMSO [2] 138% | percent response of DMSO control [3] 101% | GFP response vs DMSO [4] 78.7% | GFP response, % of DMSO [5] 84.3% | vesicle binding response [6] 273% and 176% | inhibition [7] -56.6% and -2.27% | superoxide response (% of plate) [8] 93.5% and 98.7% | aptamer binding inhibition [9] 1% and 2% | response [10] 7.43% and -2.34% | inhibition [11] 0.2% and -12.4% | response [12] -4.75% and 1.48% | binding (% of control) [13] 111% and 102% | efflux inhibition (fraction of control) [14] -0.35 and -0.31 | inhibition [15] -5% and 12% | differentiation response [16] 15.6% and -8.19%
64.5% and 68.1%: double positive events [6]

CC(=O)Nc1ccc(CN2CCN(C3CCCCC3)C(CCO)C2)cc1 (centres undefined)
62.8%: double positive events [6]
inactive: percent of DMSO control GFP [1] 102% | GFP response vs DMSO [2] 104% | percent response of DMSO control [3] 101% | GFP response vs DMSO [4] 114% | GFP response, % of DMSO [5] 120% | vesicle binding response [6] 172% | inhibition [7] -0.27% | superoxide response (% of plate) [8] 102% | aptamer binding inhibition [9] 0% | response [10] -18.9% | inhibition [11] -3.58% | response [12] -1.9% | binding (% of control) [13] 111% | efflux inhibition (fraction of control) [14] 0.12 | inhibition [15] 2% | differentiation response [16] -10.9%

O=C(O)CCCN1C(=O)NC2NC(=O)NC21 (centres undefined)
64.9%: double positive events [6]
inactive: percent of DMSO control GFP [1] 103% | GFP response vs DMSO [2] 114% | percent response of DMSO control [3] 101% | GFP response vs DMSO [4] 86.1% | GFP response, % of DMSO [5] 97.5% | vesicle binding response [6] 914% | inhibition [7] -1.49% | superoxide response (% of plate) [8] 106% | aptamer binding inhibition [9] 3% | response [10] 0.46% | inhibition [11] 35.1% | response [12] -1.41% | binding (% of control) [13] 98.4% | efflux inhibition (fraction of control) [14] -0.04 | inhibition [15] 25% | differentiation response [16] 33.5%

CCOCC(=O)Nc1nc2ccccc2s1
inactive: percent of DMSO control GFP [1] 92.4% | GFP response vs DMSO [2] 125% | percent response of DMSO control [3] 101% | GFP response vs DMSO [4] 80.9% | GFP response, % of DMSO [5] 94.2% | vesicle binding response [6] 149% | inhibition [7] 2.58% | superoxide response (% of plate) [8] 95.4% | aptamer binding inhibition [9] 6% | response [10] -8.15% | inhibition [11] -1.47% | response [12] 3.42% | binding (% of control) [13] 105% | efflux inhibition (fraction of control) [14] 0.23 | inhibition [15] 12% | differentiation response [16] -0.82%
65.7%: double positive events [6]

COCCn1c(SCCOc2ccccc2)nc2ccccc2c1=O
inactive: percent of DMSO control GFP [1] 99.8% | GFP response vs DMSO [2] 108% | percent response of DMSO control [3] 103% | GFP response vs DMSO [4] 103% | GFP response, % of DMSO [5] 96.8% | vesicle binding response [6] 154% | inhibition [7] 6.95% | superoxide response (% of plate) [8] 104% | aptamer binding inhibition [9] 5% | response [10] -6.97% | inhibition [11] -3.51% | response [12] 0.42% | binding (% of control) [13] 103% | efflux inhibition (fraction of control) [14] 0.36 | inhibition [15] 18% | differentiation response [16] 1.28%
54%: double positive events [6]

CCC(C)n1ncn(-c2ccc(N3CCN(c4ccc(OCC5COC(Cn6cncn6)(c6ccc(Cl)cc6Cl)O5)cc4)CC3)cc2)c1=O (centres undefined)
inactive: percent of DMSO control GFP [1] 115% | GFP response vs DMSO [2] 110% | percent response of DMSO control [3] 97.1% | GFP response vs DMSO [4] 133% | GFP response, % of DMSO [5] 102% | vesicle binding response [6] 22.8% | inhibition [7] 3.98% | aptamer binding inhibition [9] 4% | response [10] 8.75% | inhibition [11] -13.8% | response [12] 1.4% | binding (% of control) [13] 99.3% | inhibition [15] 7% | differentiation response [16] 6.49%
active: superoxide response (% of plate) [8] 53.9% | efflux inhibition (fraction of control) [14] 0.55
58.2%: double positive events [6]

Cc1ccc(S(=O)(=O)N[C@@H](Cc2ccccc2)C(=O)CCl)cc1
59.9%: double positive events [6]
inactive: percent of DMSO control GFP [1] 99.2% | GFP response vs DMSO [2] 91.8% | percent response of DMSO control [3] 92.5% | GFP response vs DMSO [4] 108% | GFP response, % of DMSO [5] 107% | vesicle binding response [6] 101% | inhibition [7] 48.3% | superoxide response (% of plate) [8] 100% | aptamer binding inhibition [9] 8% | response [10] 11.3% | inhibition [11] -2.91% | response [12] -3.47% | binding (% of control) [13] 99% | efflux inhibition (fraction of control) [14] 0.04 | inhibition [15] 9% | differentiation response [16] -4%

CC12CCC(C(=O)NNc3ccccc3)(C(=O)C1=O)C2(C)C (centres undefined)
62%: double positive events [6]
inactive: percent of DMSO control GFP [1] 104% | GFP response vs DMSO [2] 97.4% | percent response of DMSO control [3] 102% | GFP response vs DMSO [4] 94.8% | GFP response, % of DMSO [5] 100% | vesicle binding response [6] 217% | inhibition [7] -30.5% | superoxide response (% of plate) [8] 105% | aptamer binding inhibition [9] 8% | response [10] -5.89% | inhibition [11] 19.1% | response [12] -0.25% | binding (% of control) [13] 101% | efflux inhibition (fraction of control) [14] -0.03 | inhibition [15] -14% | differentiation response [16] 15.2%
